PubChem BioAssay (NCATS)
Inconclusive results are not listed. Entries that show only a call come without a potency. Where a structure was tested more than once in an assay, its records may differ in their call. Activity calls are given as the source filed them. Calls follow the shape of the dose curve; as a rule, active = well fitted curve in the direction sought with a large enough effect; inconclusive = small, poorly fitted or top-dose-only effect, or another doubt; inactive = no such curve, though single readings can be large; an effect the other way counts as inactive or inconclusive.

Key:
[1] = Quantitative highthroughput screen to assess conditional lethalithy of NOMO1 cells grown in RPMI1640 with untreated serum (RPMI+s) (AID 1963876); also: nearly all actives have a fitted effect of over 35% in size
How it was run: (§1)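 Each medium arm—HPLM with 10% dialyzed FBS, or RPMI1640 with 5 mM glucose and 10% untreated or dialyzed FBS—was screened against an 11-point, 3-fold compound titration for 48 h at 37 °C, with CellTiter-Glo luminescence as endpoint.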

[2] = Quantitative highthroughput screen to assess conditional lethalithy of NOMO1 cells grown in RPMI1640 with dialyzed fetal bovine serum (RPMI+ds) (AID 1963877); also: nearly all actives have a fitted effect of over 30% in size; as to viability: series mostly up to about 46 µM
How it was run: as §1

[3] = Quantitative highthroughput screen to assess conditional lethalithy of NOMO1 cells grown in Human Plasma-Like Medium with dialyzed fetal bovine serum (HPLM+ds) (AID 1963878); also: nearly all actives have a fitted effect of over 35% in size
How it was run: as §1

[4] = Quantitative highthroughput screen to assess conditional lethalithy of P12 Ichikawa cells grown in Human Plasma-Like Medium with dialyzed fetal bovine serum (HPLM+ds) (AID 1963879); conditions: Potency: viability; also: nearly all actives have a fitted effect of over 35% in size; as to viability: series mostly up to about 46 µM
How it was run: as §1

[5] = Quantitative highthroughput screen to assess conditional lethalithy of P12 Ichikawa cells grown in RPMI1640 with dialyzed fetal bovine serum (RPMI+ds) (AID 1963880); conditions: Potency: P12-Ichikawa viability; also: nearly all actives have a fitted effect of over 35% in size
How it was run: as §1

[6] = Quantitative highthroughput screen to assess conditional lethalithy of P12 Ichikawa cells grown in RPMI1640 with untreated serum (RPMI+s) (AID 1963881); conditions: Potency: viability; also: nearly all actives have a fitted effect of over 35% in size; as to viability: series mostly up to about 46 µM
How it was run: as §1

[7] = Quantitative highthroughput screen to assess conditional lethalithy of SEM cells grown in Human Plasma-Like Medium with dialyzed fetal bovine serum (HPLM+ds) (AID 1963882); also: nearly all actives have a fitted effect of over 35% in size; as to viability: series mostly up to about 46 µM
How it was run: as §1

[8] = Quantitative highthroughput screen to assess conditional lethalithy of SEM cells grown in RPMI1640 with unreated serum (RPMI+s) (AID 1963883); also: nearly all actives have a fitted effect of over 35% in size
How it was run: as §1

[9] = Quantitative highthroughput screen to assess conditional lethalithy of SEM cells grown in RPMI1640 with dialyzed fetal bovine serum (RPMI+ds) (AID 1963884); also: nearly all actives have a fitted effect of over 35% in size; as to viability: series mostly up to about 46 µM
How it was run: as §1
Potency is read from the fitted curve at half-maximal effect.

SMILES: CC[C@H]1OC(=O)[C@H](C)C(=O)[C@H](C)[C@@H](O[C@H]2O[C@H](C)C[C@H](N(C)C)[C@@H]2O)[C@](C)(OC)C[C@@H](C)C(=O)[C@H](C)[C@H]2N(CCCCn3cnc(-c4cccnc4)c3)C(=O)O[C@]12C
- Potency [1]: inactive
- Potency [2]: inactive
- Potency [3]: inactive
- Potency [4]: inactive
- Potency [5]: inactive
- Potency [6]: inactive
- Potency [7]: inactive
- Potency [8]: inactive
- Potency [9]: inactive

SMILES: C[C@H](NC(=O)C(C#N)=Cc1cccc(Br)n1)c1ccccc1
- Potency [1]: 2640 nM (active)
- Potency [2]: 3.32 µM (active)
- Potency [3]: 1870 nM (active)
- Potency [4]: 1480 nM (active)
- Potency [5]: 2350 nM (active)
- Potency [6]: 2350 nM (active)
- Potency [7]: 1320 nM (active)
- Potency [8]: 935 nM (active)
- Potency [9]: 1320 nM (active)

SMILES: CC(C=CC1=C(C)CCCC1(C)C)=CC=CC(C)=CC(=O)O
- Potency [1]: inactive
- Potency [2]: 833 nM (active) and inactive
- Potency [3]: inactive
- Potency [4]: inactive
- Potency [5]: inactive
- Potency [6]: inactive
- Potency [7]: inactive
- Potency [8]: inactive
- Potency [9]: inactive

SMILES: CC1=C(CO)C(=O)O[C@@H]([C@@H](C)[C@H]2CC[C@H]3[C@@H]4C[C@H]5O[C@]56[C@@H](O)C=CC(=O)[C@]6(C)[C@@H]4CC[C@]23C)C1
- Potency [1]: 372 nM (active)
- Potency [2]: 0.469 µM (active)
- Potency [3]: 296 nM (active)
- Potency [4]: 296 nM (active)
- Potency [5]: 264 nM (active)
- Potency [6]: 235 nM (active)
- Potency [7]: 235 nM (active)
- Potency [8]: 235 nM (active)
- Potency [9]: 264 nM (active)

SMILES: NC(=O)c1ncn([C@@H]2O[C@H](CO)[C@@H](O)[C@@H]2O)c1O
- Potency [1]: inactive
- Potency [2]: inactive
- Potency [3]: inactive
- Potency [4]: inactive
- Potency [5]: inactive
- Potency [6]: inactive
- Potency [7]: inactive
- Potency [8]: inactive
- Potency [9]: inactive

SMILES: C[C@]12CC[C@@H]3c4ccc(O)cc4CC[C@H]3[C@H]1C[C@@H](O)[C@H]2O
- Potency [1]: inactive
- Potency [2]: inactive
- Potency [3]: inactive
- Potency [4]: inactive
- Potency [5]: inactive
- Potency [6]: inactive
- Potency [7]: inactive
- Potency [8]: inactive
- Potency [9]: inactive

SMILES: Cc1nc(NC(=O)N2CCC[C@@H]2C(N)=O)sc1-c1csc(C(C)(C)C)n1
- Potency [1]: 2350 nM (active)
- Potency [2]: 1.66 µM (active)
- Potency [3]: 1480 nM (active)
- Potency [4]: 1660 nM (active)
- Potency [5]: 2350 nM (active)
- Potency [6]: 1660 nM (active)
- Potency [7]: 1050 nM (active)
- Potency [8]: 743 nM (active)
- Potency [9]: 1050 nM (active)

SMILES: CN1CC(=O)N2C(Cc3c([nH]c4ccccc34)[C@H]2c2ccc3c(c2)OCO3)C1=O (some centres not stated)
- Potency [1]: inactive
- Potency [2]: inactive
- Potency [3]: inactive
- Potency [4]: inactive
- Potency [5]: inactive
- Potency [6]: inactive
- Potency [7]: inactive
- Potency [8]: inactive
- Potency [9]: inactive

SMILES: O=C(O)C(=O)Nc1cccc(C2=NN=N[N]2)c1
- Potency [1]: inactive
- Potency [2]: inactive
- Potency [3]: inactive
- Potency [4]: inactive
- Potency [5]: inactive
- Potency [6]: inactive
- Potency [7]: inactive
- Potency [8]: inactive
- Potency [9]: inactive

SMILES: O=c1c(-c2ccc(O)cc2)coc2cc(O)ccc12
- Potency [1]: inactive
- Potency [2]: inactive
- Potency [3]: inactive
- Potency [4]: inactive
- Potency [5]: inactive
- Potency [6]: inactive
- Potency [7]: inactive
- Potency [8]: inactive
- Potency [9]: inactive

SMILES: O=C(O)[C@H](CC(=O)N1C[C@@H]2CCCC[C@H]2C1)Cc1ccccc1
- Potency [1]: inactive
- Potency [2]: inactive
- Potency [3]: inactive
- Potency [4]: inactive
- Potency [5]: inactive
- Potency [6]: inactive
- Potency [7]: inactive
- Potency [8]: inactive
- Potency [9]: inactive

SMILES: CC(=NNC(=S)N1CCC1)c1ccccn1
- Potency [1]: 8.3 nM (active)
- Potency [2]: 0.0053 µM (active)
- Potency [3]: 4.7 nM (active)
- Potency [4]: 5.3 nM (active)
- Potency [5]: 6.6 nM (active)
- Potency [6]: 5.9 nM (active)
- Potency [7]: 2.6 nM (active)
- Potency [8]: 3.3 nM (active)
- Potency [9]: 2.1 nM (active)

SMILES: CCOc1cc2ncc(C#N)c(Nc3ccc(OCc4ccccn4)c(Cl)c3)c2cc1NC(=O)C=CCN(C)C
- Potency [1]: 526 nM (active)
- Potency [2]: 0.935 µM (active)
- Potency [3]: 332 nM (active)
- Potency [4]: 590 nM (active)
- Potency [5]: 1050 nM (active)
- Potency [6]: 1050 nM (active)
- Potency [7]: 332 nM (active)
- Potency [8]: 148 nM (active)
- Potency [9]: 296 nM (active)

SMILES: CC(C=CC(=O)NO)=C[C@@H](C)C(=O)c1ccc(N(C)C)cc1
- Potency [1]: 2090 nM (active)
- Potency [2]: 1.87 µM (active)
- Potency [3]: 1660 nM (active)
- Potency [4]: 1480 nM (active)
- Potency [5]: 1180 nM (active)
- Potency [6]: 1180 nM (active)
- Potency [7]: 590 nM (active)
- Potency [8]: 662 nM (active)
- Potency [9]: 590 nM (active)

SMILES: O=C1NC(=O)C(=Cc2ccc3nccnc3c2)S1
- Potency [1]: inactive
- Potency [2]: inactive
- Potency [3]: inactive
- Potency [4]: inactive
- Potency [5]: inactive
- Potency [6]: inactive
- Potency [7]: inactive
- Potency [8]: inactive
- Potency [9]: inactive

SMILES: NC[C@H]1O[C@H](O[C@H]2[C@@H](O)[C@@H](O[C@H]3O[C@H](CO)[C@@H](O)[C@H](N)[C@@H]3O)[C@H](N)C[C@@H]2N)[C@H](N)C[C@H]1O
- Potency [1]: inactive
- Potency [2]: inactive
- Potency [3]: inactive
- Potency [4]: inactive
- Potency [5]: inactive
- Potency [6]: inactive
- Potency [7]: inactive
- Potency [8]: inactive
- Potency [9]: inactive

SMILES: COc1cc(Nc2ncc(F)c(Nc3ccc4c(n3)NC(=O)C(C)(C)O4)n2)cc(OC)c1OC
- Potency [1]: 5900 nM (active)
- Potency [2]: 9.35 µM (active)
- Potency [3]: 4690 nM (active)
- Potency [4]: 4180 nM (active)
- Potency [5]: 5260 nM (active)
- Potency [6]: 5260 nM (active)
- Potency [7]: 1660 nM (active)
- Potency [8]: 1480 nM (active)
- Potency [9]: 1660 nM (active)

SMILES: CO[C@H]1C=CC=C(C)C(=O)NC2=CC(=O)C(NCCN(C)C)=C(C[C@@H](C)C[C@H](OC)[C@@H](O)[C@@H](C)C=C(C)[C@@H]1OC(N)=O)C2=O
- Potency [1]: 743 nM (active)
- Potency [2]: 0.662 µM (active)
- Potency [3]: 662 nM (active)
- Potency [4]: 4690 nM (active)
- Potency [5]: 935 nM (active)
- Potency [6]: 743 nM (active)
- Potency [7]: 166 nM (active)
- Potency [8]: 148 nM (active)
- Potency [9]: 118 nM (active)
